Source: PubChem (The Scripps Research Institute Molecular Screening Center)
hgDAF12 agonist: activates the H. glycines DAF-12 receptor ligand-binding domain; HEK293 GAL4-hgDAF12 UAS-luciferase reporter, agonist luminescence; normalized to butyrate control; activation, % at 6.8 µM; actives 1.8% (n = 370,000);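 active = activation above a cutoff set at the mean of all screened compounds plus 3 SD, cut at about 10% in these data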;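 also: 0% = DMSO wells and 100% = sodium butyrate wells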
DAX1 inh-1: inhibitors of human orphan nuclear receptor DAX1 (NR0B1). inhibition, % at 6.75 µM. P51843. HEK293 Gal4-DAX1 luciferase reporter, luminescence. actives 0.99% (n = 340,000);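 active = inhibition above the mean over all tested compounds plus 3 SD, cut at about 4.2% in these data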;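 also: 0% = DAX1-transfected cells with DMSO and 100% = empty-vector control cells with DMSO; inhibition shows as a rise in luminescence from relieved DAX1 repression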
Target sequence (P51843 207-470 limits assumed): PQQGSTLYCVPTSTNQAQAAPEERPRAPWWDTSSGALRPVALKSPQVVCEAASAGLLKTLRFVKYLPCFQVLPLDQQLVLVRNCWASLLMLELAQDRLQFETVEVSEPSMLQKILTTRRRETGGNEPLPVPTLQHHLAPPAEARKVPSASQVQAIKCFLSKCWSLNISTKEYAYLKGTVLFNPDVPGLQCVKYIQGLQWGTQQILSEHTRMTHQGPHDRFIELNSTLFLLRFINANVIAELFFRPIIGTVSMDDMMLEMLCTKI
SMARCA2 act: increases SMARCA2 function in MMTV reporter cells; actives 1% (n = 370,000); activation, % at 9.1 µM; AID 652017; MG213 cells, MMTV-luciferase reporter, dexamethasone, overnight; in the data active = activation above about 7.8%;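 also: 0% = vehicle wells and 100% = reference activator wells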
DAX1 inh-2: DAX1 (NR0B1) inhibition, primary screen. inhibition, % at 6.8 µM. actives 1.1% (n = 370,000). HEK293T StAR-luciferase reporter, SF-1/DAX-1 repression relief;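 active = inhibition above the mean over all tested compounds plus 3 SD, cut at about 3.6% in these data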;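 also: 0% = DAX-1 cells with DMSO and 100% = cells lacking DAX-1 with DMSO; higher inhibition means more luminescence from relief of DAX-1 repression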
ssDAF-12 act: activates DAF-12 receptor from parasite S. stercoralis; HEK293 ssDAF-12/GRIP1 lit1-tk-luc reporter, luminescence; % of 3 µM dafachronic acid response; activation, % at 6.8 µM; actives 1% (n = 370,000);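 active = activation above the mean over all tested compounds plus 3 SD, cut at about 0.9% in these data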;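 also: 0% = DMSO-only wells and 100% = 3 µM delta7-dafachronic acid wells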
hcDAF-12 act: H. contortus DAF-12 activation, primary screen; HEK293 hcDAF-12 lit1-tk-luc reporter, luminescence; 0% DMSO, 100% Δ7-dafachronic acid; actives 1.4% (n = 370,000); activation, % at 6.8 µM;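 active = activation above the mean of all tested compounds plus 3 SD, cut at about 5.5% in these data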;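 also: 100% = response to 3 µM Δ7-dafachronic acid high control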
Numbers without * were called inactive; . = no result shown. Hits are enriched below; roughly 4.8% of the tested compounds scored in any of these assays.

SMILES	hgDAF12 agonist	DAX1 inh-1	SMARCA2 act	DAX1 inh-2	ssDAF-12 act	hcDAF-12 act
COC(=O)c1ccc(N2CCN(C(=O)C3CC3)CC2)c([N+](=O)[O-])c1	-1.7	2.6	0.6	-0.4	-0.7	0.2
C/C(=N\NC(=O)c1ccccc1N)c1ccc(NC(=O)Cc2ccccc2)cc1	8.3	6.9*	1.7	1.8	0.7	3.3
CCCCCCn1c(COc2ccccc2F)nnc1SCC(=O)c1c(N)n(C)c(=O)n(C)c1=O	-0.5	.	-3.1	1.1	1.2*	-0.6
O=C1C2CCC(C2)C1CN1CCOCC1 (centres undefined)	-2.1	-1.4	-1.0	0.2	1.8*	2.7
CCc1ccc(N2CC(C(=O)OCC(=O)c3c(N)n(CC(C)C)c(=O)n(C)c3=O)CC2=O)cc1 (centres undefined)	-0.8	1.3	-5.6	1.5	-1.4	0.2
CCOC(=O)c1ccc(NC(=O)CCn2nnc3ccccc32)cc1	4.4	0.1	-2.0	-0.2	-1.5	0.9
CCCCNC(=O)COC(=O)c1cc(F)c(F)cc1Cl	0.1	1.8	-2.9	0.6	-1.1	-0.8
COc1ccc(NC(=O)c2cc(S(=O)(=O)N3CCCCC3)c[nH]2)cc1Cl	-3.6	0.6	-2.5	0.1	-1.6	-2.0
O=C(O)CCC(=O)Nc1nc2nccc(-c3ccccc3)n2n1	0.1	4.8*	-0.3	-0.1	-1.2	0.8
NC(=O)C1CCCN(Cc2ccc3ccccc3c2)C1 (centres undefined)	-1.9	5.1*	-2.2	-1.0	-0.7	-0.7
COc1cc2c(cc1OC)-c1cc(Nc3ccccc3C)nc(=O)n1CC2	-2.9	-0.3	5.5	-0.1	-1.4	-3.8
O=C1NC2c3ccccc3CC2O1 (centres undefined)	0.6	0.6	0.7	-0.2	-1.1	1.2
CCOc1ccc(Nc2ccc(N3C(=O)CCC3=O)cc2[N+](=O)[O-])cc1	1.5	1.5	1.7	-0.3	-1.3	6.2*
COc1cc(CNCCc2ccc(F)cc2)ccc1OCc1ccc(Cl)nc1	1.5	-0.2	-6.7	0.2	-1.1	1.0
Cc1cccc(OCC(=O)Nc2ccc3c(c2)nc(CCN2CCN(C)CC2)n3C)c1	0.0	4.9*	-1.1	0.3	-1.1	-1.0
Cc1ccc(Nc2nc(N)c([N+](=O)[O-])c(NCc3ccco3)n2)cc1C	8.8	0.1	2.0	1.0	-1.4	-0.3
O=C(Nc1ccccc1C(=O)N1CCOCC1)C1COc2ccccc2O1 (centres undefined)	2.9	-1.8	-1.2	0.0	-1.3	-0.3
O=C(Nc1ccc2c(c1)CCC2)c1ccc(Br)o1	12.7*	2.9	-1.0	2.2	0.3	5.8*
CC1=C(C(=O)Nc2ccccn2)C(c2ccccc2Cl)NC(=S)N1 (centres undefined)	11.3*	1.1	4.7	2.0	-0.8	1.6
O=C(/C=C/c1ccc(Cl)cc1)NC1CC2CCC1C2 (centres undefined)	11.4*	-0.1	0.1	0.8	-1.0	-1.1
c1csc(-c2nc3ccccc3[nH]2)c1	7.4	0.2	3.0	0.6	-0.8	0.9
Cc1ccc(C(=O)N[C@H](C(=O)OCC(=O)NC2CCS(=O)(=O)C2)C(C)C)cc1 (some centres undefined)	6.2	1.3	-2.9	-0.4	1.5*	1.1
COc1ccc(OC)c(S(=O)(=O)N2CCC(c3nc4ccccc4[nH]3)CC2)c1	0.8	-0.3	0.2	4.1*	-0.3	1.2
CC(=O)Nc1ccc(C(=O)O)cc1	2.1	1.2	0.8	0.9	-1.4	2.3
O=C(CSc1nnc(NC(=O)c2ccc(F)cc2)s1)NC1CC1	6.2	-1.3	3.5	0.6	-0.8	0.6
SMILES	hgDAF12 agonist	DAX1 inh-1	SMARCA2 act	DAX1 inh-2	ssDAF-12 act	hcDAF-12 act
CC12CCC(C(=O)Nc3cc(F)ccc3F)(CC1=O)C2(C)C (centres undefined)	0.5	-0.5	-3.5	0.0	-1.8	0.0
CCOC(=O)N1CCN(C(=O)CCC2CCCC2)CC1	-3.5	1.2	-2.7	-0.1	-0.8	-1.4
CCCCNC(=O)C[C@H]1C[C@@]2(C(=O)OC)C(=C[C@H](C3CCCC3)O[C@@H]2C)N(Cc2ccco2)C1=O	-1.4	.	7.8*	-0.6	-1.9	-2.9
Nn1c(SCC(=O)NC2CCCC2)nnc1C(F)(F)F	-0.6	5.3*	-0.4	-1.3	-0.3	-0.8
COc1ccc(C(=O)NCC(=O)OCc2ccc(Br)cc2)cc1	0.3	-0.4	-2.0	0.8	-2.1	1.9
CCOC(=O)COc1coc(CN2CCN(c3cccc(Cl)c3)CC2)cc1=O	1.6	-1.0	-1.9	1.6	-0.4	-0.6
O=C(NN=Cc1ccccc1Cl)c1ccc([N+](=O)[O-])cc1	2.1	0.5	1.9	-0.3	-0.2	-1.5
O=C(Nc1cccnc1)c1ccc2ccccc2c1O	9.0	4.3*	6.5	1.1	0.6	2.4
Cc1ccn2c(NC3CCCCC3)c(C)nc2c1	1.4	5.1*	-4.5	-0.8	-1.4	0.1
CCCCN1C(=O)C(CC(=O)NC2CCCCC2)CC(C(=O)N2CCCCCC2)=C1C (centres undefined)	-4.0	.	-3.7	0.3	-0.6	-0.8
CC(C)Oc1ccc(N2CC(C(=O)Nc3ccc4c(c3)OCO4)CC2=O)cc1 (centres undefined)	-0.5	4.2	-0.8	-0.5	1.4*	1.3
CN(C)CCCN1C(=O)c2oc3ccccc3c(=O)c2C1c1cccs1 (centres undefined)	-0.3	0.1	2.1	0.3	-0.7	-0.6
C[C@@H]1CN([C@H](C)CO)S(=O)(=O)c2ccc(Br)cc2O[C@H]1CN(C)C(=O)Nc1ccc(F)cc1	1.9	1.0	-4.3	-0.9	-1.7	0.5
Cc1ccc(Cc2c(-c3cccc(Br)c3)nc3ccc(Br)cn23)cc1	5.7	.	5.7	2.8	-0.6	0.6
CC(=O)c1ccc(NC(=O)C2CCCC2)cc1	1.3	6.0*	-2.1	-0.4	-1.0	-1.4
CC1=C(C(=O)Nc2cccc(C(=O)NCc3ccccc3C)c2)SCCO1	-2.8	-0.3	-4.3	-0.2	-1.0	-1.2
Nc1nnnn1/N=C/c1ccc(O)cc1	-1.4	2.2	-0.5	0.4	-1.3	-1.1
O=C1C(c2ccccc2)c2ccccc2N1Cc1ccccc1 (centres undefined)	-0.2	1.3	-4.4	-0.9	-0.8	-0.6
O=C(NC(=O)c1ccccc1)Nc1ccccn1	-1.1	-4.2	-2.4	1.6	-0.8	-0.7
Cc1ccccc1NC(=O)c1ccc2c(c1)OCCO2	5.6	-0.3	4.1	0.7	-1.3	1.6
O=C(CSc1ncnc2c1cnn2-c1ccccc1)Nc1ccccc1	1.0	-0.9	-3.0	0.6	-0.9	1.1
CN(C)S(=O)(=O)c1cccc(C(=O)N2CCN(C(=O)C3CCCO3)CC2)c1 (centres undefined)	-0.8	1.6	-2.1	3.8*	-0.6	-0.3
Cn1cc([N+](=O)[O-])c(C(=O)NCc2cc3ccccc3[nH]2)n1	3.3	0.9	-1.1	1.4	1.8*	2.8
CCN1CCN(CCCNC(=O)CCC(=O)N2CCOc3ccccc32)CC1	-3.4	0.3	-0.2	1.2	-1.0	5.7*
CCOc1ccc(Cn2nnc(C(=O)NCCc3ccccc3)c2N)cc1	7.1	4.4*	-2.5	0.8	-0.9	-1.7
